The results in this text go back to PubChem BioAssay (EPA / NIEHS).

Read-out in test [1]: Interleukin-1 alpha (IL1a), IL1A (gene 3552)
As to the kind of experiment: BSK_KF3CT_IL1a: BioMAP Diversity Plus: KF3CT Assay for Interleukin-1 alpha (IL1a) Biomarker Activity (AID 2283070). The note with it: primary human keratinocytes with fibroblasts; actives raise or lower the signal. In outline:
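Human keratinocyte plus foreskin fibroblast primary co-culture, sampled 24 h after chemical dosing. IL-1a measured by ELISA; responses fitted bidirectionally against DMSO baseline (negative control), so gain or loss of signal both count.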

Read-out in test [2]: TIMP metallopeptidase inhibitor 2 (TIMP2), TIMP2 (gene 7077)
As to the kind of experiment: BSK_KF3CT_TIMP2: BioMAP Diversity Plus: KF3CT Assay for TIMP metallopeptidase inhibitor 2 (TIMP2) Biomarker Activity (AID 2283071). The note with it: primary human keratinocytes with fibroblasts; actives raise or lower the signal. The method, boiled down: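 Cells: human keratinocytes co-cultured with foreskin fibroblasts. Treat with chemical, 24 h. Measure TIMP-2 by ELISA; fit curves bidirectionally vs DMSO baseline.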

Read-out in test [3]: C-C motif chemokine 2 (Homo sapiens) (UniProt P13500)
Description: BSK_KF3CT_MCP1: BioMAP Diversity Plus: KF3CT Assay for Monocyte Chemoattractant Protein 1 (MCP1/CCL2) Biomarker Activity (AID 2283073). As to conditions: primary human keratinocytes with fibroblasts; actives raise or lower the signal. In outline: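 ELISA read-out of MCP-1, 24 h post-dose, in primary human skin keratinocytes co-cultured with fibroblasts. Parallel SRB staining monitors cytotoxicity; changes fitted both directions relative to DMSO.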

Read-out in test [4]: Matrix Metallopeptidase 9 (MMP9), MMP9 (gene 4318)
As to the kind of experiment: BSK_KF3CT_MMP9: BioMAP Diversity Plus: KF3CT Assay for Matrix Metallopeptidase 9 (MMP9) Biomarker Activity (AID 2283074).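 For AC50: MMP9 protein level quantified by ELISA in the co-culture.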 As to conditions: primary human keratinocytes with fibroblasts; actives raise or lower the signal. The method, boiled down: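 Keratinocyte plus foreskin fibroblast human primary skin co-culture was dosed with chemical and MMP-9 was quantified by ELISA 24 h later. Bidirectional curve fitting used DMSO as negative control and activity baseline.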

Read-out in test [5]: CD40, CD40 (gene 958)
As to the kind of experiment: BSK_LPS_CD40: BioMAP Diversity Plus: LPS Assay for CD40 Biomarker Activity (AID 2283076). The note with it: primary human HUVEC with PBMC; actives raise or lower the signal. In outline:
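In the LPS system of human endothelial cells with peripheral blood mononuclear cells, CD40 levels were read by ELISA 24 h post-treatment. Signal changes in either direction were fitted against the DMSO baseline, with parallel SRB protein staining.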

Read-out in test [6]: E-selectin (Homo sapiens) (UniProt P16581)
Description: BSK_LPS_Eselectin: BioMAP Diversity Plus: LPS Assay for Eselectin Biomarker Activity (AID 2283077). As to conditions: primary human HUVEC with PBMC; actives raise or lower the signal. In outline:
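E-selectin ELISA on LPS-stimulated endothelial cell/PBMC co-cultures, read 24 h post-treatment; gains and losses fitted against DMSO. Parallel SRB staining (0.1% SRB after 10% TCA fixation, 560 nm) flags overt cytotoxicity.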

Read-out in test [7]: Interleukin-8 (IL8), CXCL8 (gene 3576)
As to the kind of experiment: BSK_LPS_IL8: BioMAP Diversity Plus: LPS Assay for Interleukin-8 (IL8) Biomarker Activity (AID 2283078). The note with it: primary human HUVEC with PBMC; actives raise or lower the signal. The method, boiled down: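 ELISA read-out of IL-8 after 24 h chemical treatment of LPS-activated endothelial/PBMC human primary co-cultures. Changes either up or down relative to DMSO; overt cytotoxicity checked by sulforhodamine B staining in parallel wells.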

The nature of test [8]: BSK_LPS_SRB: Viability Assessment in the BioMAP Diversity Plus: LPS Assay (AID 2283079).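 Note: total protein by sulforhodamine B absorbance as a cytotoxicity measure; measured one day after compound addition.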 The note with it: primary human HUVEC with PBMC. The method, boiled down:
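SRB viability endpoint: cells fixed with 10% TCA, stained with 0.1% SRB, read at 560 nm, 24 h post-dose. HUVEC/PBMC co-culture; signal change in either direction scored relative to DMSO.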

Read-out in test [9]: Interleukin-1 alpha (IL1a), IL1A (gene 3552)
As to the kind of experiment: BSK_LPS_IL1a: BioMAP Diversity Plus: LPS Assay for Interleukin-1 alpha (IL1a) Biomarker Activity (AID 2283080). As to conditions: primary human HUVEC with PBMC; actives raise or lower the signal. In outline: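 Readout is IL-1a level by ELISA, 24 h post-dose, fitted as gain or loss relative to DMSO. System: LPS-activated human primary co-culture of vascular endothelium and peripheral blood mononuclear cells, with parallel SRB total-protein cytotoxicity.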

Read-out in test [10]: Monocyte Chemoattractant Protein-1 (MCP1), CCL2 (gene 6347)
As to the kind of experiment: BSK_LPS_MCP1: BioMAP Diversity Plus: LPS Assay for Monocyte Chemoattractant Protein-1 (MCP1) Biomarker Activity (AID 2283081).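 For AC50: secreted MCP-1 protein quantified by ELISA in culture supernatant.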 The note with it: primary human HUVEC with PBMC; actives raise or lower the signal. The method, boiled down: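 Secreted MCP-1 read by ELISA at 24 h post-dosing in an LPS-activated co-culture of endothelial cells with peripheral blood mononuclear cells. Fits run in both directions, DMSO as baseline; parallel SRB staining tracks overt cytotoxicity.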

Test [11] can be described thus: BSK_LPS_PGE2: BioMAP Diversity Plus: LPS Assay for Prostaglandin E2 (PGE2) Biomarker Activity (AID 2283082).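 For AC50: secreted prostaglandin E2 measured by ELISA in LPS-stimulated co-culture.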 As to conditions: primary human HUVEC with PBMC; actives raise or lower the signal. In outline: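 LPS-activated HUVEC/PBMC co-culture; cmpd dosed, 24 h; PGE2 by ELISA; bidirectional fit vs DMSO; SRB (0.1%, TCA-fixed, 560 nm) in parallel plates for overt cytotox.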

Read-out in test [12]: Macrophage colony-stimulating factor (MCSF), CSF1 (gene 1435)
Description: BSK_LPS_MCSF: BioMAP Diversity Plus: LPS Assay for Macrophage colony-stimulating factor (MCSF) Biomarker Activity (AID 2283083). As to conditions: primary human HUVEC with PBMC; actives raise or lower the signal. The method, boiled down:
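Bidirectional fitting against DMSO was applied to M-CSF levels read by ELISA at 24 h post-dose. The system pairs human umbilical vein endothelium with peripheral blood mononuclear cells; parallel SRB staining tracked cytotoxicity.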

Read-out in test [13]: Tissue Factor, F3 (gene 2152)
Description: BSK_LPS_TissueFactor: BioMAP Diversity Plus: LPS Assay for Tissue Factor Biomarker Activity (AID 2283084). The note with it: primary human HUVEC with PBMC; actives raise or lower the signal. In outline:
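Compound was added to an endothelial cell/PBMC co-culture, and after 24 h tissue factor (CD142) was read by ELISA. Gain or loss of signal was fitted against a DMSO baseline, and parallel SRB staining (560 nm) tracked overt cytotoxicity.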

Read-out in test [14]: Tumor necrosis factor (Homo sapiens) (UniProt P01375)
As to the kind of experiment: BSK_LPS_TNFa: BioMAP Diversity Plus: LPS Assay for Tumour Necrosis Factor alpha (TNFa) Biomarker Activity (AID 2283085).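 For AC50: TNFa protein level quantified by ELISA in the co-culture.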 As to conditions: primary human HUVEC with PBMC; actives raise or lower the signal. The method, boiled down: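 Read-out is ELISA of TNFa in primary human endothelial cell–PBMC co-cultures at 24 h after compound. Activity in either direction was fitted against DMSO.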

Read-out in test [15]: Vascular cell adhesion molecule 1 (VCAM1), VCAM1 (gene 7412)
Description: BSK_LPS_VCAM1: BioMAP Diversity Plus: LPS Assay for Vascular cell adhesion molecule 1 (VCAM1) Biomarker Activity (AID 2283086). As to conditions: primary human HUVEC with PBMC; actives raise or lower the signal. The method, boiled down: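 HUVEC + PBMC co-culture, LPS system; compound 24 h; VCAM-1 by ELISA; bidirectional fit vs DMSO control; parallel SRB (0.1%, TCA-fixed, 560 nm) for cytotoxicity.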

Read-out in another test: CD38, CD38 (gene 952)
Description: BSK_SAg_CD38: BioMAP Diversity Plus: SAg Assay for CD38 Biomarker Activity (AID 2283087). As to conditions: primary human HUVEC with PBMC; actives raise or lower the signal. In outline:
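Human HUVEC plus PBMC co-culture stimulated with superantigen; CD38 measured by ELISA 24 h after chemical dosing. Fluorescence read-out, bidirectional fit against DMSO; cytotoxicity tracked in parallel by SRB and Alamar Blue.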

Read-out in test [16]: CD40, CD40 (gene 958)
Description: BSK_SAg_CD40: BioMAP Diversity Plus: SAg Assay for CD40 Biomarker Activity (AID 2283088). As to conditions: primary human HUVEC with PBMC; actives raise or lower the signal. In outline:
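CD40 is measured by fluorescence ELISA in an endothelial/PBMC primary human co-culture at 24 h post-dose. Fitting is bidirectional, DMSO baseline. Parallel SRB staining (560 nm) flags cytotoxicity.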

Read-out in another test: CD69, CD69 (gene 969)
Description: BSK_SAg_CD69: BioMAP Diversity Plus: SAg Assay for CD69 Biomarker Activity (AID 2283089).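 For AC50: cell surface CD69 protein quantified by ELISA with fluorescence detection.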 The note with it: primary human HUVEC with PBMC; actives raise or lower the signal. The method, boiled down: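 ELISA, fluorescence read-out: CD69 on human umbilical vein endothelial cell + PBMC co-culture, 24 h post-dosing. Gain or loss of signal fitted bidirectionally against DMSO baseline.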

Read-out in test [17]: urokinase plasminogen activator (uPA), PLAU (gene 5328)
Description: BSK_KF3CT_uPA: BioMAP Diversity Plus: KF3CT Assay for urokinase plasminogen activator (uPA) Biomarker Activity (AID 2283075). The note with it: primary human keratinocytes with fibroblasts; actives raise or lower the signal. In outline:
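Human keratinocyte plus foreskin fibroblast primary co-culture exposed to chemical for 24 h. uPA levels were quantified by ELISA, and activity was fitted bidirectionally against a DMSO negative-control baseline.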

Molecules are shown by their SMILES. The source made the active and inactive calls. Rule for the calls: active = hit-call score of the fitted dose curve at least 0.9, where 1 is the maximum; inactive = score below 0.9.

Tumor necrosis factor (Homo sapiens), sequence (P01375 whole entry, looked up): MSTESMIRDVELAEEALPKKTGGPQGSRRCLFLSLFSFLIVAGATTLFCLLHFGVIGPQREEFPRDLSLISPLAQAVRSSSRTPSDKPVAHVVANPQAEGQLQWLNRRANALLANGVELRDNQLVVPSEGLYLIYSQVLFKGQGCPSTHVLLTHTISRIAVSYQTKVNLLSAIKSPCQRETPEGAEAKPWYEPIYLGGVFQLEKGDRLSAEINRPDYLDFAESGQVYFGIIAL
E-selectin (Homo sapiens), sequence (P16581 whole entry, looked up): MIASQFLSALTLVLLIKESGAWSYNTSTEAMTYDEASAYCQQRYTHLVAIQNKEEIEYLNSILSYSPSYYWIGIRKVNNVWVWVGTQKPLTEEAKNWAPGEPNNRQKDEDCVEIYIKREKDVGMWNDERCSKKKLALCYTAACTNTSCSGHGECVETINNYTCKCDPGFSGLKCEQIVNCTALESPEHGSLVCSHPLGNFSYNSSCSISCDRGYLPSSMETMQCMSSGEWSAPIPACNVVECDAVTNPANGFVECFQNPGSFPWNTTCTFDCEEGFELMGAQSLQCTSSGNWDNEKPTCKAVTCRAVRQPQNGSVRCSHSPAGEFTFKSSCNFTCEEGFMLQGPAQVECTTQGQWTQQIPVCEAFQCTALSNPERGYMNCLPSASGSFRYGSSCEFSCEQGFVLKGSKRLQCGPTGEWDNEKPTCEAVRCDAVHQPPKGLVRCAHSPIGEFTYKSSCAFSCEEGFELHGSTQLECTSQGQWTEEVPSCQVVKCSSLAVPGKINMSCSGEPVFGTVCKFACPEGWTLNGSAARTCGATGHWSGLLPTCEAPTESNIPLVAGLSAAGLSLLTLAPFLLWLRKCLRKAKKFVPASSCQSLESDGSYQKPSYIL

For orientation: AC50 means the concentration at which the activity in the assay is half-maximal. Take `C=CC(=O)NCOCCCC`: the outcome was “inactive” in test [1]; “inactive” in test [2]; “inactive” in test [3]; “inactive” in test [4]; “inactive” with CD40, CD40 (gene 958) [5]; “inactive” in [6]. Further, the outcome in test [7], in [8], in [9], in test [10], in test [11] and in test [12] was inactive. The outcome in test [13] was “inactive”; in test [15], “inactive”; with CD38, CD38 (gene 952), “inactive”; in the test with CD40, CD40 (gene 958) [16] it was “inactive”; with CD69, CD69 (gene 969), “inactive”. In test [14], the AC50 is 20 µM (active).
Consider `C=CC(=O)OCCCCCCOC(=O)C=C`, for which the AC50 in test [1] is 11.3 µM (active); in test [2], 20 µM (active); in [4] it was 12.5 µM (active); with CD40, CD40 (gene 958) [5] it was 7.82 µM (active); in test [6] it was 9.18 µM (active); in [7] it was 4.79 µM (active). Moreover, the AC50 in test [8] was 20 µM (active); in test [9] it was 8.11 µM (active); in test [10] it was 4.29 µM (active); in test [11], 2.13 µM (active); in test [12], 5.31 µM (active); in test [13], 9.18 µM (active). Further, the AC50 in test [14] was 3.96 µM (active); in test [15], 5.81 µM (active); in the test with CD38, CD38 (gene 952), 3.8 µM (active); with CD40, CD40 (gene 958) [16], 11 µM (active); in the test with CD69, CD69 (gene 969), 2.98 µM (active). Further, the outcome in [3] was inactive.
`Fc1ccc(Br)cc1`: the outcome in test [1] was “inactive”; in [2], “inactive”; in test [3] it was “inactive”; in [4] it was “inactive”; in test [17], “inactive”; in the test with CD40, CD40 (gene 958) [5], “inactive”. In addition, the result in test [7], in test [8], in test [9], in test [11], in test [12] and in [13] was inactive. Also, the outcome in test [14] is “inactive”; in test [15] it was “inactive”; in the test with CD38, CD38 (gene 952) it was “inactive”; with CD40, CD40 (gene 958) [16], “inactive”; with CD69, CD69 (gene 969), “inactive”.
